Screen size: about 190,000 compounds; about 3,100 (1.6%) were called active. This is one part of a sample in which actives are shown more often than they occur. No stated cut-off is given here; in the data, active means fold change above about 3.3; inconclusive means no clear call, values can overlap the other calls; inactive means below that.
Assay: activators of NF-kB expression in neurons, primary screen, cell-based, HTS (AID 1239)
Settings: human neuronal cells, NF-kB reporter expression; at 12.5 µM; active compounds read high

SMILES | fold change
COc1ccccc1N1CCN(/N=C\C(Br)=C\c2ccccc2)CC1 | 1.33 (inactive)
CN1CCN(NC(=O)c2ccc(S(=O)(=O)N3CCCCCC3)cc2)CC1 | 0.97 (inactive)
O=C(Nc1cccn(Cc2ccccc2Cl)c1=O)NC1CCCCC1 | 1.26 (inactive)
CC(C)CC(=O)N/C(N)=N/c1nc2ccccc2s1 | 8.73 (active)
CC(=O)Nc1ccc(CN2CCN(Cc3ccc(F)c(F)c3)C(CCO)C2)cc1 (stereo not drawn) | 1.18 (inactive)
O=C1CCCC2=C1C(c1cccs1)CC(=O)N2c1ccc(F)cc1 (stereo not drawn) | 1.01 (inactive)
CCCC(=O)Nc1ccc(C(=O)N/N=C/c2ccc[nH]2)cc1 | 6.81 (active)
Cc1cccc(-n2c(C)cc(/C=N\NC(=O)c3cccs3)c2C)c1 | 0.9 (inactive)
O=C(NNc1ncnc2c1cnn2-c1ccccc1)c1ccco1 | 1.27 (inactive)
CCc1ccc(NC(=O)N2CCN(c3ccccc3)CC2)cc1 | 1.34 (inactive)
N/C(=N\OC(=O)c1ccc2c(c1)OCO2)c1ccc(Br)cc1 | 3.37 (active)
CN(c1ccccc1)c1ccc(/C=c2\s/c(=C(/C#N)C(=O)C(C)(C)C)n(Cc3ccco3)c2=O)cc1 | 1.52 (inactive)
COC(=O)c1nc2ccccc2s1 | 0.91 (inactive)
COc1cc(CNCCN(C)C)ccc1OCc1c(F)cccc1Cl | 1.11 (inactive)
CCN1CCN(c2ccc([N+](=O)[O-])cc2C(=O)c2ccc(Cl)cc2)CC1 | 1.37 (inactive)
O=C(O)c1ccccc1-c1ccccc1C(=O)NCc1cccnc1 | 1.16 (inactive)
COc1ccc(/C=C2\CCc3ccccc3C2=O)c(OC)c1OC | 1.7 (inactive)
CN(C)c1nccc(NCc2ccccc2)c1C#N | 1.55 (inactive)
C/C(=C\C(=O)c1ccc(Br)cc1)N1CCCCC1 | 1.06 (inactive)
O=C(CSc1nc2ccc(Nc3nc(N4CCOCC4)nc(N4CCOCC4)n3)cc2s1)NCc1ccco1 | 1.02 (inactive)
Cc1cccc(CSc2nnc(NC(=O)CSc3nnc(C)s3)s2)c1 | 1.18 (inactive)
O=C(Nc1nc2ccccc2s1)c1ccc2c(c1)OCO2 | 7.05 (active)
O=C(NC(=S)Nc1ccc(S(=O)(=O)Nc2ncccn2)cc1)c1cccc(Br)c1 | 0.92 (inactive)
CCCCCC(=O)Nc1ccc2oc(-c3ccncc3)nc2c1 | 0.96 (inactive)
CCCOc1ccccc1C1CC(=O)Nc2cc3c(cc21)OCO3 (stereo not drawn) | 3.71 (active)
COc1ccc(NC(C)=O)cc1NC(=O)CN1CCN(C2c3ccccc3-c3ccccc32)CC1 | 3.62 (active)

SMILES | fold change
O=C(c1cc(-c2cccs2)on1)N1CCCCC1 | 5.06 (active)
COc1ccc2nc(SCc3ccccc3)nc(C)c2c1 | 9.79 (active)
O=C(Nc1ccc2c(c1)OCCO2)c1ccc(Cl)c(S(=O)(=O)N2CCCCC2)c1 | 0.9 (inactive)
COc1cccc(-c2nc(S(=O)(=O)c3ccccc3)c(N3CCOCC3)o2)c1 | 1.11 (inactive)
COc1ccc(-c2nc(-c3ccccc3)no2)c(OC)c1 | 1.5 (inactive)
CC(=O)c1sc(N/N=C\c2ccc(C)cc2)nc1C | 2.4 (inactive)
O=C(Nc1cccc(-c2nc3ncccc3o2)c1)c1ccco1 | 0.74 (inactive)
CSc1ccccc1NC(=O)CN(C)CC(=O)Nc1ccc(Cl)cc1[N+](=O)[O-] | 1.29 (inactive)
Cc1nnc(SCC(=O)N2CCc3ccccc32)n1-c1ccccc1 | 1 (inactive)
COc1ccc(N2CCN(C(=O)/C(C#N)=C/c3ccccc3)CC2)cc1 | 0.72 (inactive)
c1ccc2c(NC3C4CC5CC(C4)CC3C5)nc(N3CCOCC3)nc2c1 (stereo not drawn) | 0.99 (inactive)
O=C(Nc1ccc(NC(=O)c2cccs2)cn1)c1ccco1 | 4.48 (active)
COc1cccc(NC(=S)N(Cc2ccc(C)cc2)Cc2ccccn2)c1 | 1.01 (inactive)
O=C(Oc1cccc(NC2=NS(=O)(=O)c3ccccc32)c1)c1ccncc1 | 1.14 (inactive)
CCN1CCN(CC(=O)Nc2sc3c(c2C#N)CCC3)CC1 | 1.03 (inactive)
CCn1c(CSCc2c(Cl)cccc2Cl)n[nH]c1=S | 1.06 (inactive)
COc1cccc(OC)c1C(=O)Nc1ccc(N2CCCCC2)cc1 | 0.92 (inactive)
COc1ccc(-n2ncc3c(N4CCc5ccccc54)ncnc32)cc1 | 0.87 (inactive)
S=c1[nH]ccn1-c1ccc(Cl)cc1 | 1.14 (inactive)
O=C(/C=C/c1ccc(N2CCOCC2)cc1)c1ccccc1 | 4.09 (active)
CCOC(=O)c1ccc(NC2Nc3cc(C)nn3S2)cc1 (stereo not drawn) | 1.14 (inactive)
O=C(Cc1cccc2ccccc12)NCCC1=CCCCC1 | 1.12 (inactive)
CCOc1ccc(Nc2nc(Cl)nc(N3CCN(c4ccc(OC)cc4)CC3)n2)cc1 | 0.61 (inactive)
Cc1ccnc(NC(=O)c2ccc(NC(=O)c3ccco3)cc2)c1 | 1.64 (inactive)
CCc1nnc(NS(=O)(=O)c2ccc(NC(=S)NC(=O)c3cccs3)cc2)s1 | 1.46 (inactive)
O=c1c2c(nc3n1CCCCC3)sc1c(O)cccc12 | 4.86 (active)

SMILES | fold change
COc1ccc(Cl)cc1C(=O)NCC#N | 0.94 (inactive)
O=c1cc(CSc2ccc(Cl)cc2)nc(N2CCOCC2)[nH]1 | 1.5 (inactive)
COC(=O)C1=C(C)N(C)C(=O)NC1c1ccc([N+](=O)[O-])o1 (stereo not drawn) | 0.88 (inactive)
CCN(CC)c1ccc2oc(=O)c(C)nc2c1 | 0.65 (inactive)
CCC(C)(C)c1ccc(OCC(=O)N(C)C)c(C(C)(C)CC)c1 | 0.82 (inactive)
COc1ccccc1N1CCN(C(=O)c2cc(-c3ccc(Br)cc3)on2)CC1 | 1.31 (inactive)
CSc1ccc(/C=N\NC(=O)COc2ccc(Cl)cc2Br)cc1 | 1.51 (inactive)
Brc1ccc(C2CC(c3ccccc3)=Nc3ccccc3N2)cc1 (stereo not drawn) | 3.44 (active)
N/C(=N\OC(=O)N1c2ccccc2Sc2ccccc21)c1ccc(Br)cc1 | 1.29 (inactive)
CN(Cc1ccc2nsnc2c1)Cc1nc(Cc2cccc(F)c2)no1 | 1.05 (inactive)
CCOC(=O)c1sc2nc(SC)nc(-c3ccccc3)c2c1N | 1.18 (inactive)
CC(C)(C)NC(=O)CN(C(=O)c1ccc(Cl)nc1)c1cccc2ccccc12 | 0.94 (inactive)
Cc1ccc(NC(=O)c2csc3c2CCCC3)cc1 | 1.12 (inactive)
CCCn1c(NC(=O)C23CC4CC(CC(O)(C4)C2)C3)nc2ccccc21 | 0.92 (inactive)
C/C(CC(=O)Nc1cccc(C(F)(F)F)c1)=N\NC(=O)C(=O)NCC(C)C | 1.26 (inactive)
CCN(CC)P(=O)(Nc1ccc(SC(F)F)cc1)c1ccc(N(C)C)cc1NC(=O)c1ccco1 (stereo not drawn) | 0.57 (inactive)
COc1ccc(/C=C/C(=O)Nc2ccc3c(c2)OCCO3)cc1OC | 0.68 (inactive)
Cc1ccc(-n2cc3ccc([N+](=O)[O-])cc3n2)cc1 | 9.31 (active)
CCS(=O)(=O)Nc1ccc(C2=NN(C(C)=O)C(c3cccs3)C2)cc1 (stereo not drawn) | 1.16 (inactive)
Cn1c(-c2ccco2)nc2cc3ccccc3cc21 | 6.6 (active)
O=C(COC(=O)CNC(=O)c1ccccc1F)NCC(F)(F)F | 1.05 (inactive)
COc1ccc(NC(C)=O)cc1NC(=O)CN1CCN(c2ccccn2)CC1 | 1.04 (inactive)
O=c1[nH]n(-c2ccc([N+](=O)[O-])cc2)c(=O)c2ccccc12 | 1 (inactive)
O=C(O)Cc1sc(-c2ccccc2)nc1-c1cccs1 | 1.28 (inactive)
COc1ccc(C(=S)Nc2ccccc2)cc1 | 1.98 (inactive)
CCOC(=O)CCNC(=O)N1CCCC(C(=O)c2ccccc2SC)C1 (stereo not drawn) | 1 (inactive)

SMILES | fold change
CN1CCC(OC(=O)COc2ccc(Cl)cc2Cl)CC1 | 1.16 (inactive)
O=C1c2ccccc2C(=O)N1CCC(O)C[N+](=O)[O-] (stereo not drawn) | 0.98 (inactive)
O=C(Nc1ccn(Cc2ccc(F)cc2)n1)c1ccncc1 | 1.08 (inactive)
CCCCCCCCC(=O)NCCOc1ccccc1 | 1.12 (inactive)
COc1ccc(C(=O)Nc2ccc3c(c2)OCO3)cc1OC | 2.06 (inactive)
CC(C)c1ccc(C(=O)NCCCc2ccccc2)cc1 | 4 (active)
CCOc1cc(NC(=O)CCl)c(OCC)cc1NC(C)=O | 2.72 (inactive)
C1=C(CCNc2ncnc3c2cnn3-c2ccccc2)CCCC1 | 4.63 (active)
O=C(c1ccc2ccccc2n1)N1CCN(c2ccccc2Cl)CC1 | 2.01 (inactive)
CCCC(O)(CCC)C(=O)NN(C(=O)CCl)c1cccc(C)c1 | 0.5 (inactive)
CC(C)CCC(C)NC(=O)c1ccc2nccnc2c1 (stereo not drawn) | 1.64 (inactive)
CCN=c1sc(C(=O)Nc2ccccc2)c(C)n1CC | 1.3 (inactive)
Cc1ccc(-c2nc3ccccc3[nH]2)cc1N | 6.83 (active)
Cc1ccc(NC(=S)NC(=O)c2ccc(-c3ccccc3)cc2)c(C)c1 | 1.18 (inactive)
C=CCn1c(-c2sc(-c3ccccc3)nc2C)n[nH]c1=S | 1.29 (inactive)
COc1ccc(NC(=S)N2N=CCC2c2ccccc2)cc1 (stereo not drawn) | 3.93 (active)
O=C(NCc1cccnc1)c1nc(-c2cccs2)no1 | 1.23 (inactive)
CC(C)OC(=O)CN1CCN(c2ccc(Cl)cc2)CC1 | 1.18 (inactive)
CC1CN(CCOc2ccccc2[N+](=O)[O-])CC(C)O1 (stereo not drawn) | 1.22 (inactive)
O=C(CCC1CCCN(Cc2ccc(O)c(Cl)c2)C1)NCc1ccccc1F (stereo not drawn) | 1.07 (inactive)
S=c1[nH]nc(/C=C/c2ccccc2)o1 | 1.12 (inactive)
C=CCN1C2CCCC1CC(NC(=S)Nc1cccc(OC)c1)C2 (stereo not drawn) | 1.07 (inactive)
O=C(COC(=O)C1CCCCC1)Nc1ccc([N+](=O)[O-])cc1 | 6.28 (active)
COc1ccc(NC(=O)c2ccc(C#CC(C)(C)O)cc2)cc1 | 1.35 (inactive)
CN(C)CCOCCOc1ccc(Cl)c2ccccc12 | 0.97 (inactive)
